From PubChem BioAssay (NCI)
Values joined by “and” are separate entries in the source; they are usually repeats but may differ in a detail not shown here. Identical values can stand only once. This is part of a sample that, as a whole, favours compounds with a hit. Of some 83,000 tested, about 20% had one in any assay.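 Growth was measured after 48 h exposure to one concentration of compound in 96-well plates. Values under 10 count as active.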 A number with no mark means an inactive call. Active and inactive are the calls of the source.

Test system: SF-268 CNS
Test: NCI-60 one-dose screen, 48 h (100 = growth as untreated, 0 = no growth, -100 = all killed)
Conditions: 10 µM

Row | Compound | growth
1 | COc1ccc(C(C#N)=C2C=CC(=NO)C=C2)cc1 | 80.9%
2 | CC1CCC2(C(=O)O)CCC3(C)C(=CCC4C5(C)CC(O)C(O)C(C)(CO)C5C(O)CC43C)C2C1C (stereo not given) | 111%
3 | COc1ccc2c(c1)[nH]c1c(/C=C/c3ccccc3)nccc12 | 85.5%
4 | O=C(O)c1ccccc1.[Ag] | 97.1%
5 | Cc1cc(O)c2c(c1O)C(=O)C13C(=C2O)C(=O)C2C(O)C1C1C(O)C3C(=O)C3=C(O)c4c(O)cc(C)c(O)c4C(=O)C321 (stereo not given) | 10.6%
6 | S=C1SCN(CCc2ccccc2)CN1CCc1ccccc1 | 106%
7 | Cc1cc(C)c(N2C(=O)CC(Sc3ccccc3N)C2=O)c(C)c1 (stereo not given) | 80.7%
8 | COc1ccc2oc(-c3ccc(Cl)cc3)c(N3CCN(C)CC3)c2c1 | 37.2%
9 | NCc1c(O)ccc2ccccc12 | 97.2%
10 | O=C(NC(=S)Nc1ccccn1)c1ccccc1 | 104%
11 | CN(CC(=O)O)c1ccc(/C=C/c2ccnc3ccccc23)cc1 | 90.1%
12 | Cc1c(-c2ccccc2)[nH]c2ccccc12 | 104%
13 | S=P(N1CC1)(N1CC1)N1CC1 | 124% and 83.6%
14 | ClCCn1c(CCl)nc2ccc(Cl)cc21 | -69.2% (active)
15 | CN(C)c1ccc(/C=C/c2ccnc3ccccc23)cc1N | 87.4%
16 | COc1ccc(N)c2c1C(=O)c1ccccc1C2=O | 104%
17 | CC[C@@]1(OC(=O)CN(C)C)C(=O)OCc2c1cc1n(c2=O)Cc2cc3c(N)cccc3nc2-1 | 8.15% (active)
18 | Cc1cc(N=C2C=CC(=[N+](C)C)C=C2)c(N)cc1N | 97.9%
19 | CC(=O)O[C@H]1C(=O)[C@@]2(C)[C@H]([C@H](OC(=O)c3ccccc3)[C@]3(O)C[C@H](OC(=O)[C@H](O)[C@@H](NC(=O)c4ccccc4)c4ccccc4)C(C)=C1C3(C)C)[C@]1(OC(C)=O)CO[C@@H]1C[C@@H]2O | 37.1% and 36.3%
20 | O=C1C(Cl)=C(Cl)C(Cl)(Cl)C(Cl)C1(Cl)Cl (stereo not given) | 108%

Test system: SF-295 CNS
Test: as above
Conditions: 10 µM

Row | Compound | growth
21 | COc1ccc(C(C#N)=C2C=CC(=NO)C=C2)cc1 | 106%
22 | CC1CCC2(C(=O)O)CCC3(C)C(=CCC4C5(C)CC(O)C(O)C(C)(CO)C5C(O)CC43C)C2C1C (stereo not given) | 112%
23 | COc1ccc2c(c1)[nH]c1c(/C=C/c3ccccc3)nccc12 | 59.2%
24 | O=C(O)c1ccccc1.[Ag] | 99.7%
25 | Cc1cc(O)c2c(c1O)C(=O)C13C(=C2O)C(=O)C2C(O)C1C1C(O)C3C(=O)C3=C(O)c4c(O)cc(C)c(O)c4C(=O)C321 (stereo not given) | -30.2% (active)
26 | S=C1SCN(CCc2ccccc2)CN1CCc1ccccc1 | 93.4%
27 | Cc1cc(C)c(N2C(=O)CC(Sc3ccccc3N)C2=O)c(C)c1 (stereo not given) | 47.5%
28 | COc1ccc2oc(-c3ccc(Cl)cc3)c(N3CCN(C)CC3)c2c1 | -54.5% (active)
29 | NCc1c(O)ccc2ccccc12 | 75.5%
30 | O=C(NC(=S)Nc1ccccn1)c1ccccc1 | 104%
31 | CN(CC(=O)O)c1ccc(/C=C/c2ccnc3ccccc23)cc1 | 92.2%
32 | Cc1c(-c2ccccc2)[nH]c2ccccc12 | 106%
33 | S=P(N1CC1)(N1CC1)N1CC1 | 104% and 81.7%
34 | ClCCn1c(CCl)nc2ccc(Cl)cc21 | 25.3%
35 | CN(C)c1ccc(/C=C/c2ccnc3ccccc23)cc1N | 74.8%
36 | COc1ccc(N)c2c1C(=O)c1ccccc1C2=O | 103%
37 | CC[C@@]1(OC(=O)CN(C)C)C(=O)OCc2c1cc1n(c2=O)Cc2cc3c(N)cccc3nc2-1 | -7.04% (active)
38 | Cc1cc(N=C2C=CC(=[N+](C)C)C=C2)c(N)cc1N | 90.8%
39 | CC(=O)O[C@H]1C(=O)[C@@]2(C)[C@H]([C@H](OC(=O)c3ccccc3)[C@]3(O)C[C@H](OC(=O)[C@H](O)[C@@H](NC(=O)c4ccccc4)c4ccccc4)C(C)=C1C3(C)C)[C@]1(OC(C)=O)CO[C@@H]1C[C@@H]2O | 9.92% (active) and 1.83% (active)
40 | O=C1C(Cl)=C(Cl)C(Cl)(Cl)C(Cl)C1(Cl)Cl (stereo not given) | 94.5%

Test system: SF-539 CNS
Test: as above
Conditions: 10 µM

Row | Compound | growth
41 | COc1ccc(C(C#N)=C2C=CC(=NO)C=C2)cc1 | 79%
42 | CC1CCC2(C(=O)O)CCC3(C)C(=CCC4C5(C)CC(O)C(O)C(C)(CO)C5C(O)CC43C)C2C1C (stereo not given) | 99.6%
43 | COc1ccc2c(c1)[nH]c1c(/C=C/c3ccccc3)nccc12 | 52.1%
44 | O=C(O)c1ccccc1.[Ag] | 106%
45 | Cc1cc(O)c2c(c1O)C(=O)C13C(=C2O)C(=O)C2C(O)C1C1C(O)C3C(=O)C3=C(O)c4c(O)cc(C)c(O)c4C(=O)C321 (stereo not given) | -47.2% (active)
46 | S=C1SCN(CCc2ccccc2)CN1CCc1ccccc1 | 115%
47 | Cc1cc(C)c(N2C(=O)CC(Sc3ccccc3N)C2=O)c(C)c1 (stereo not given) | 88%
48 | COc1ccc2oc(-c3ccc(Cl)cc3)c(N3CCN(C)CC3)c2c1 | -6.28% (active)
49 | NCc1c(O)ccc2ccccc12 | 92.8%
50 | O=C(NC(=S)Nc1ccccn1)c1ccccc1 | 88.6%
51 | CN(CC(=O)O)c1ccc(/C=C/c2ccnc3ccccc23)cc1 | 90.3%
52 | Cc1c(-c2ccccc2)[nH]c2ccccc12 | 99.3%
53 | S=P(N1CC1)(N1CC1)N1CC1 | 113% and 94.6%
54 | ClCCn1c(CCl)nc2ccc(Cl)cc21 | -43.9% (active)
55 | CN(C)c1ccc(/C=C/c2ccnc3ccccc23)cc1N | 76.9%
56 | COc1ccc(N)c2c1C(=O)c1ccccc1C2=O | 101%
57 | CC[C@@]1(OC(=O)CN(C)C)C(=O)OCc2c1cc1n(c2=O)Cc2cc3c(N)cccc3nc2-1 | -30.9% (active)
58 | Cc1cc(N=C2C=CC(=[N+](C)C)C=C2)c(N)cc1N | 89.3%
59 | CC(=O)O[C@H]1C(=O)[C@@]2(C)[C@H]([C@H](OC(=O)c3ccccc3)[C@]3(O)C[C@H](OC(=O)[C@H](O)[C@@H](NC(=O)c4ccccc4)c4ccccc4)C(C)=C1C3(C)C)[C@]1(OC(C)=O)CO[C@@H]1C[C@@H]2O | -14.3% (active) and -16.1% (active)
60 | O=C1C(Cl)=C(Cl)C(Cl)(Cl)C(Cl)C1(Cl)Cl (stereo not given) | 96.2%
